The nature of assay [1]: qHTS assay to identify small molecule antagonists of the glucocorticoid receptor (GR) signaling pathway - cell viability counter screen (AID 720693). Also: nearly all actives have a fitted effect of over 55% in size. Also: potency is read from the fitted curve at half-maximal effect. In general terms: qHTS replaces the single test concentration by a dilution series.
Assay [2] is described as follows: qHTS assay for identifying genotoxic compounds that show differential cytotoxicity against isogenic chicken DT40 cell lines with known DNA damage response pathways - wild type cell line (AID 743012). Also: nearly all actives have a fitted effect of over 60% in size. Also: potency is read from the fitted curve at half-maximal effect. The method in brief:
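Luminescent ATP viability signal (CellTiter-Glo, 30 min RT) recorded after wild type DT40 cells were incubated with compounds for 40 h at 37 C/5% CO2.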

Assay [3] in a line: qHTS assay for identifying genotoxic compounds that show differential cytotoxicity against isogenic chicken DT40 cell lines with known DNA damage response pathways - Rev3 mutant cell line (AID 743014). Also: nearly all actives have a fitted effect of over 55% in size. Also: potency is read from the fitted curve at half-maximal effect.
Assay [4] in a line: qHTS assay for identifying genotoxic compounds that show differential cytotoxicity against isogenic chicken DT40 cell lines with known DNA damage response pathways - Rad54/Ku70 mutant cell line (AID 743015). Also: nearly all actives have a fitted effect of over 60% in size. Also: potency is read from the fitted curve at half-maximal effect.
Assay [5] in a line: qHTS assay to identify small molecule antagonists of the androgen receptor (AR) signaling pathway - cell viability counter screen (AID 743033; also: nearly all actives have a fitted effect of over 45% in size; also: potency is read from the fitted curve at half-maximal effect).
In assay [6] the target is Androgen receptor (Homo sapiens) (UniProt P10275). The assay can be described thus: qHTS assay to identify small molecule antagonists of the androgen receptor (AR) signaling pathway (AID 743035; active = well fitted inhibition curve with a large enough effect in the signal ratio in the repeat runs, not every such curve was filed as active; inconclusive = weak or mixed curves, or effect the other way; inactive = no such curve, though single readings can be large or run the other way; the % refers to the signal ratio; also: potency is read from the fitted curve at half-maximal effect). The method in brief: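 Quantitative HTS of the Tox21 10K library used HEK293 AR-UAS-bla cells stimulated with R1881 alongside compound for 16 h at 37C, followed by beta-lactamase FRET detection (LiveBLAzer B/G, 2 h, RT).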

Assay [7] shares this target. In words: qHTS assay to identify small molecule agonists of the androgen receptor (AR) signaling pathway using the MDA cell line (AID 743040; also: nearly all actives have a fitted effect of over 20% in size). The essentials:
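Luciferase read-out, ONE-Glo, 30 min RT. Cells: MDA-kb2 AR-luc, MMTV promoter with AR and GR response elements. Compound exposure 16 h, 37C, 0% CO2, after 5 h pre-incubation. qHTS agonist mode.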

A short description of assay [8]: qHTS assay to identify small molecule antagonists of the androgen receptor (AR) signaling pathway using the MDA cell line - cell viability counter screen (AID 743041; also: nearly all actives have a fitted effect of over 45% in size; also: potency is read from the fitted curve at half-maximal effect). The method in brief:
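Cytotoxicity counter screen: MDA-kb2 AR-luc cells, compound + R1881, 16 h, 37C, 0% CO2; CellTiter-Fluor added at 15.5 h, fluorescence read after 30 min.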

Assay [9] addresses Androgen receptor (Homo sapiens) (UniProt P10275). In words: qHTS assay to identify small molecule antagonists of the androgen receptor (AR) signaling pathway using the MDA cell line (AID 743042; also: nearly all actives have a fitted effect of over 55% in size; also: potency is read from the fitted curve at half-maximal effect). The essentials:
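MDA-kb2 breast carcinoma cells carrying MMTV-luciferase (AR/GR responsive) were co-treated with compounds and the agonist R1881 for 16 h at 37C. Inhibition read as ONE-Glo luminescence; CellTiter-Fluor fluorescence measured in parallel for cytotoxicity.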

The nature of assay [10]: qHTS assay to identify small molecule antagonists of the thyroid receptor (TR) signaling pathway - cell viability counter screen (AID 743064). Also: nearly all actives have a fitted effect of over 50% in size. Also: potency is read from the fitted curve at half-maximal effect. The essentials:
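GH3.TRE-Luc rat pituitary cells carrying a TRE-luciferase reporter were treated with compound plus 1 nM T3 (final) for 23.5 h at 37 °C. Viability was then read in the same wells by CellTiter-Fluor fluorescence after a further 30 min.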

Assay [11] in a line: qHTS assay to identify small molecule antagonists of the thyroid receptor (TR) signaling pathway (AID 743065). Also: nearly all actives have a fitted effect of over 55% in size. Also: potency is read from the fitted curve at half-maximal effect. The essentials: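 GH3.TRE-Luc rat pituitary cells (two TREs driving luciferase) were dosed with compound, then stimulated with 1 nM T3 (final) for 23.5 h at 37 C. ONE-Glo luminescence was the read-out, with CellTiter-Fluor fluorescence as the cytotoxicity counter-screen.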

For assay [12], the system named is thyroid hormone receptor (rat, GH3 cells). In words: qHTS assay to identify small molecule agonists of the thyroid receptor (TR) signaling pathway (AID 743066; calls by dose curve).
Assay [13] in a line: qHTS assay to identify small molecule antagonists of the estrogen receptor alpha (ER-alpha) signaling pathway - cell viability counter screen (AID 743074; calls by dose curve;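 also: HEK293 cells carrying ER-alpha-UAS-bla reporter stimulated with 17beta-estradiol; nearly all actives have a fitted effect of over 45% in size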; also: potency is read from the fitted curve at half-maximal effect).
Assay [14] concerns the target Estrogen receptor (Homo sapiens) (UniProt P03372). In words: qHTS assay to identify small molecule agonists of the estrogen receptor alpha (ER-alpha) signaling pathway (AID 743075; calls by dose curve; also: potency is read from the fitted curve at half-maximal effect). To be noted: HEK293 ER-alpha-UAS-bla, beta-lactamase FRET ratio, 18 h; activation: at 70.1 µM (top of the series).
Assay [15] in a line: qHTS assay to identify small molecule antagonists of the estrogen receptor alpha (ER-alpha) signaling pathway using the BG1 cell line - cell viability counter screen (AID 743081).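 Also: compound given together with 17beta-estradiol as the ER stimulus; nearly all actives have a fitted effect of over 45% in size.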 Also: potency is read from the fitted curve at half-maximal effect.
A further assay deals with Aromatase (Homo sapiens) (UniProt P11511). In words: qHTS assay to identify aromatase inhibitors (AID 743083). Also: nearly all actives have a fitted effect of over 55% in size. Also: potency is read from the fitted curve at half-maximal effect.
For assay [16], the target named is Androgen receptor (Homo sapiens) (UniProt P10275). The assay can be described thus: qHTS assay to identify small molecule agonists of the androgen receptor (AR) signaling pathway (AID 743036; active = well fitted activation curve with a large enough effect in the signal ratio in the repeat runs, with a control signal flat, not every such curve was filed as active; inconclusive = weak or mixed curves, or effect the other way; inactive = no such curve, though single readings can be large or run the other way; the % refers to the signal ratio). The method in brief:
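HEK293 cells stably carrying a UAS-driven beta-lactamase reporter (GeneBLAzer AR-UAS-bla-GripTite) were plated at 2,000 cells/well, rested 4 h at 37C, then exposed to compounds in DMSO for 16 h. LiveBLAzer B/G FRET substrate was added for 2 h at room temperature; fluorescence read.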

Assay [17] deals with Estrogen receptor (Homo sapiens) (UniProt P03372). In words: qHTS assay to identify small molecule antagonists of the estrogen receptor alpha (ER-alpha) signaling pathway (AID 743069; active = well fitted curve in the direction sought with a large enough effect in the signal ratio in the repeat runs, not every such curve was filed as active; inconclusive = weak or mixed curves, or effect the other way; inactive = no such curve, though single readings can be large or run the other way; the % refers to the signal ratio). The method in brief:
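Beta-lactamase FRET fluorescence is read after 2 hr at room temperature with LiveBLAzer B/G substrate. Before that, ER-alpha-bla HEK293 cells sit 4 hr after plating, then receive compound plus 17beta-estradiol and incubate 18 hr at 37C.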

The target is the same in assay [18]. The assay can be described thus: qHTS assay to identify small molecule agonists of the estrogen receptor alpha (ER-alpha) signaling pathway using the BG1 cell line (AID 743079). Also: nearly all actives have a fitted effect of over 20% in size. Also: potency is read from the fitted curve at half-maximal effect. To be noted: BG1Luc4E2 cells, ERE-luciferase agonist, 22 h.
The nature of assay [19]: qHTS assay to identify small molecule antagonists of the estrogen receptor alpha (ER-alpha) signaling pathway using the BG1 cell line (AID 743080; calls by dose curve;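 also: BG1 cells stimulated with 17beta-estradiol alongside compound; nearly all actives have a fitted effect of over 25% in size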). The essentials:
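Luciferase inhibition measured with ONE-Glo after 30 min at RT in BG1Luc4E2 cells given test compounds and 17beta-estradiol for 21.5 h at 37 C; CellTiter-Fluor viability read in the same wells beforehand.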

Several values for one entry are separate records, joined by “and”; a condition that tells them apart may be missing. Equal values may be shown once. Unmarked numbers belong to inactive results. Activity calls are given as the source filed them. Unless noted, calls follow the shape of the dose curve; as a rule, active = well fitted curve in the direction sought with a large enough effect in the repeat runs; inconclusive = weak or mixed curves; inactive = no such curve, though single readings can be large; an effect the other way counts as inactive or inconclusive.
% is scaled to controls: 0 for no effect and ±100 for the full control effect.

Chain of Androgen receptor (Homo sapiens) (P10275 whole entry, looked up): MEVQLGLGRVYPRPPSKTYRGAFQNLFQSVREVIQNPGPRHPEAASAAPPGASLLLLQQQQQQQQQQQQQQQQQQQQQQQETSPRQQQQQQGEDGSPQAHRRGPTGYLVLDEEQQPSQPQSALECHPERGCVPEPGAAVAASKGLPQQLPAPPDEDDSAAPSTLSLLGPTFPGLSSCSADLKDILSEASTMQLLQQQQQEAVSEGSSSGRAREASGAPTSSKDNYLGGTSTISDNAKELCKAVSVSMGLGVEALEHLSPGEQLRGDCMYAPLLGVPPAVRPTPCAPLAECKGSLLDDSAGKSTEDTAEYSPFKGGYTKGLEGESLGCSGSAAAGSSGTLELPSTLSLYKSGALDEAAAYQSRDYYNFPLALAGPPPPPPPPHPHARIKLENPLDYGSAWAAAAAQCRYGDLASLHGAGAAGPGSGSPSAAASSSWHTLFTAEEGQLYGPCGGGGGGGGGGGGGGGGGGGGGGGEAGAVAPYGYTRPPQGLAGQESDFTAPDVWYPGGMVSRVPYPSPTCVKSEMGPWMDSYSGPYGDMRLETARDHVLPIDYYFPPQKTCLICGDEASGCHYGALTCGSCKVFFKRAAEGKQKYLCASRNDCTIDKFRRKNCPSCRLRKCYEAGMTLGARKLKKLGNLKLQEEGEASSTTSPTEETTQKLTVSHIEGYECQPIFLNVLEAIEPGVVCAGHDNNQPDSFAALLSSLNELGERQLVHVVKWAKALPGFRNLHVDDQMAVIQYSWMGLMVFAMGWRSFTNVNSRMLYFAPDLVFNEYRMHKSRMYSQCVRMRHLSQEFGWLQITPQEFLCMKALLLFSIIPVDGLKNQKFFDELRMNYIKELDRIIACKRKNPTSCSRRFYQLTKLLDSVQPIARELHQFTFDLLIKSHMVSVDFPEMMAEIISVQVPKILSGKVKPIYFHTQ
Chain of Estrogen receptor (Homo sapiens) (P03372 whole entry, looked up): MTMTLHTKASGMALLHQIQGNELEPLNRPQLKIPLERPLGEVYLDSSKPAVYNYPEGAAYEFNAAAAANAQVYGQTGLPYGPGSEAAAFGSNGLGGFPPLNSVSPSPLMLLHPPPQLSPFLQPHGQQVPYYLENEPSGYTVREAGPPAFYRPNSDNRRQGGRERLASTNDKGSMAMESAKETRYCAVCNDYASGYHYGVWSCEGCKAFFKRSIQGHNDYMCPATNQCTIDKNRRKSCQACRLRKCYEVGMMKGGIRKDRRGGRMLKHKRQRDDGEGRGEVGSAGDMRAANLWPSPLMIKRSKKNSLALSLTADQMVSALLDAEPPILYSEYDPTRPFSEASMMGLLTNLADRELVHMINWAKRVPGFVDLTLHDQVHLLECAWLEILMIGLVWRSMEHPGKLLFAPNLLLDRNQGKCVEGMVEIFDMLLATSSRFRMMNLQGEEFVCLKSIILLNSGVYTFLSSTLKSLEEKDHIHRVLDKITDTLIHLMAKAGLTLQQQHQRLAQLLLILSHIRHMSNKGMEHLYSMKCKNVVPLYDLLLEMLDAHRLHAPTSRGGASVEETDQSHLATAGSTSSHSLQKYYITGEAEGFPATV
Chain of Aromatase (Homo sapiens) (P11511 whole entry, looked up): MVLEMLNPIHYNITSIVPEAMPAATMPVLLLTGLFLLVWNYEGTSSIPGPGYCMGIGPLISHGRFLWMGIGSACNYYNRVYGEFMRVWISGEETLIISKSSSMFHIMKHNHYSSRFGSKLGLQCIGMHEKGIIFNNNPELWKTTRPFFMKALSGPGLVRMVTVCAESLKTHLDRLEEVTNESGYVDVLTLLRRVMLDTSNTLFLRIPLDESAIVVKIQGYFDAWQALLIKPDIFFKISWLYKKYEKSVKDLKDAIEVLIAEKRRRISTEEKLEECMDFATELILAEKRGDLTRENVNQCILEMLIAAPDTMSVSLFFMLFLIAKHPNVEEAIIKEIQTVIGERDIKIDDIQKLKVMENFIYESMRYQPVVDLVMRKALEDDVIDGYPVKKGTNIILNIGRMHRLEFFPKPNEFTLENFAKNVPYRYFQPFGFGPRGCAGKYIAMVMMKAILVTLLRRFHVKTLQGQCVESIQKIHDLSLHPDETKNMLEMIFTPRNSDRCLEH

As for `C=CC(=O)OCC(CO)(COC(=O)C=C)COC(=O)C=C`, the Potency was 6.19 µM (active) and 11 µM (active) in assay [1]; 1.73 µM (active) and 2.17 µM (active) in assay [2]; 1.22 µM (active) and 2.43 µM (active) in assay [3]; 1.37 µM (active) and 1.72 µM (active) in assay [4]; 6.94 µM (active) and 11 µM (active) in assay [5]; 3.9 µM (active) and 4.9 µM (active) in assay [6]. In addition, the Potency was 17.3 µM (active) and 27.3 µM (active) in [8]; 2.18 µM (active) and 3.86 µM (active) in assay [9]; 2.44 µM (active) and 2.17 µM (active) in [10]; 1.73 µM (active) and 1.72 µM (active) in assay [11]; 39 µM (active) and 49 µM (active) in assay [13]; 13.9 µM [inconclusive] (active) and 12.3 µM [inconclusive] (active) in assay [14]. For the same compound, the Potency in assay [15] was 27.4 µM (active) and 27.3 µM (active); in the assay with Aromatase (Homo sapiens), 2.74 µM (active) and 5.45 µM (active). Moreover, the Potency entry in [7] and in assay [12] was “inactive” throughout.
Regarding `[Cl][Bi]([Cl])([c]1ccccc1)([c]1ccccc1)[c]1ccccc1`, the Potency in assay [1] is 48.7 µM (active); in [2] it was 1.36 µM (active); in [3] it was 2.16 µM (active); in assay [4], 2.42 µM (active); in assay [5], 12.2 µM (active); in [8], 27.1 µM (active). For the same compound, the Potency in assay [9] was 13.6 µM (active); in [10] it was 1.71 µM (active); in assay [13], 48.7 µM (active); in assay [14] it was 6.13 µM [inconclusive] (active); in assay [15], 60.8 µM (active); with Aromatase (Homo sapiens), 6.82 µM (active). In addition, the Potency entry in [7] was “inactive”.
For `CCc1cc(Cc2cc(CC)cc(C(C)(C)C)c2O)c(O)c(C(C)(C)C)c1`, the Potency is 11 µM (active) in [1]; 21.7 µM (active) in assay [2]; 19.3 µM (active) in assay [3]; 15.4 µM (active) in assay [4]; 24.5 µM (active) in assay [5]; 13.8 µM (active) in assay [6]. Besides, the Potency in assay [10] is 7.7 µM (active); in assay [11], 6.11 µM (active); in assay [13], 15.5 µM (active); in [15], 68.6 µM (active); in the assay with Aromatase (Homo sapiens), 30.6 µM (active). Besides, the Potency result in assay [7], in [8] and in assay [12] was “inactive” throughout.
Take `NNC(=O)c1cccc(C(=O)NN)c1`: the Potency result in assay [1], in assay [2], in [3], in assay [4], in assay [5] and in assay [6] was “inactive” each time. Besides, the Potency entry in [16], in assay [7], in assay [8], in assay [9], in assay [10] and in assay [11] was “inactive” throughout. Besides, the Potency result in assay [12], in assay [17], in assay [13], in assay [14], in assay [19] and in [15] was “inactive” throughout. Moreover, the Potency result in the assay with Aromatase (Homo sapiens) is “inactive”. The activation in [18] (at 70.3 µM (top of the series)) was 4.33%.
As for `CCCN(CCC)C(=O)C(CCC(=O)OCCCN1CCN(CCOC(=O)Cc2c(C)n(C(=O)c3ccc(Cl)cc3)c3ccc(OC)cc23)CC1)NC(=O)c1ccccc1` (stereo not given), the Potency result in [1], in assay [5], in [7], in assay [8], in assay [13] and in assay [19] was “inactive” each time. Moreover, the Potency result in assay [15] was “inactive”. Besides, the Potency in [2] was 23.7 µM (active); in [3], 26.6 µM (active); in [4], 23.7 µM (active); in assay [10] it was 13.3 µM (active); in assay [11], 26.6 µM (active); in assay [14], 7.56 µM [activator] (active). In addition, the Potency in assay [18] is 0.211 µM (active).
As for `[O-][n+]1ccccc1SSc1cccc[n+]1[O-]`, the Potency entry in assay [1], in assay [7], in assay [14] and in [15] was “inactive” each time. Besides, the Potency in assay [2] was 0.0596 µM (active); in assay [3] it was 0.0668 µM (active); in [4] it was 0.0841 µM (active); in assay [5], 0.169 µM (active); in assay [8], 1.56 µM (active); in assay [9], 1.19 µM (active). For the same compound, the Potency in assay [10] is 0.266 µM (active); in assay [11], 0.211 µM (active); with Aromatase (Homo sapiens) it was 0.15 µM (active).

Values taken from PubChem BioAssay (Tox21).
